# ChEMBL document CHEMBL1157539, “Thousands of chemical starting points for antimalarial lead identification” (Nature, 2010)
# System: Plasmodium falciparum
# Assay: GSK_TCMDC: Inhibition of Plasmodium falciparum Dd2 in whole red blood cells, using parasite LDH activity as an index of growth. Test compounds present at 2uM
# Assay type: functional
row,Compound,Inhibition
1,O=C(Nc1ccccc1)Nc1cccc(-c2ccc(-c3nc4cc(C(F)(F)F)ccc4[nH]3)cc2)c1,37%
2,CC(C)(C)c1cc(C(=O)N2CCN(c3nccnc3C#N)CC2)n(Cc2ccccc2)n1,93%
3,Br.C=CCc1cccc(C)c1OCCCON1C(=N)N=C(N)NC1(C)C,95%
4,COc1cc(Nc2nccc(-c3c(-c4cccc(NC(=O)c5c(F)cccc5F)c4)nn4ncccc34)n2)cc(OC)c1OC,97%
5,O=C(O)c1ccc(OCOCOc2ccc(C(=O)O)c(O)c2)cc1O,0%
6,CC(C)(C)C1CCC(CC2=C(C(=O)O)c3ccccc3C2=O)CC1 (stereo not drawn),56%
7,Cc1nc(-c2cccc(C(=O)NC3CCC(CCN4CCc5ccc(-c6cccnc6)cc5CC4)CC3)c2)no1.Cl (stereo not drawn),4%
8,COc1c(C2CCN(CCCCNC(=O)c3cc(-c4ccc(Cl)cc4)sc3C)CC2)ccc2c1CCCC2,65%
9,Cc1cccc2nc(-c3ccc(-c4ccc(NC(=O)NCc5cccc(F)c5)cc4)s3)[nH]c12,43%
10,NCc1ccc(CNCc2ccc(-c3ccc(-c4nc5cc(F)ccc5[nH]4)cc3)cc2)cc1.O=C(O)C(F)(F)F,99%
11,CC1(C)N=C(N)N=C(N)N1c1ccc([N+](=O)[O-])cc1.Cl,1%
12,O=c1cnc2ccc(F)cc2n1CCN1CCC(NCc2cc(-c3ccccc3)cs2)CC1,14%
13,CC(C)C[C@H](Nc1ccc(C#N)c2ccccc12)C(=O)NC(C)(C)C12CC3CC(CC(C3)C1)C2.O=C(O)C(F)(F)F,30%
14,O=C(NCC1CCC(C(=O)NC2CCCc3ccccc32)CC1)c1ccc(O)c(-c2cccc([N+](=O)[O-])c2)c1 (stereo not drawn),97%
15,Cc1cc(N[C@@H](Cc2ccccc2)C(=O)NCc2cccc(F)c2)nc(NCCc2cccnc2)n1.O=C(O)C(F)(F)F,40%
16,O=C(Cc1ccc[n+]([O-])c1)Nc1cccc(-c2cccc(-c3nc4cc(C(F)(F)F)ccc4[nH]3)c2)c1,99%
17,CS(=O)(=O)CCNCc1cccc(-c2cc3c(Nc4ccc(OCc5ccccc5)cc4)ncnc3cn2)c1.Cl,26%
18,O=C(O)C(F)(F)F.O=[N+]([O-])c1cnc(Nc2ccccc2O)nc1Nc1ccccc1O,80%
19,COc1cc2nc(N3CCC(c4ccccc4)CC3)nc(NCc3ccc(=O)[nH]c3)c2cc1OC,58%
20,CCCCCCc1cc(OC)c(OC)cc1C(C)Nc1ccnc2cc(Cl)ccc12 (stereo not drawn),79%

row,Compound,Inhibition
1,O=C(Nc1ccc(-c2nc3ccccc3[nH]2)cc1)c1ccc([N+](=O)[O-])s1,77%
2,CCC(NC(=O)c1ccccc1NC(=O)c1ccc(C)cc1)C(=O)OC (stereo not drawn),86%
3,Oc1ccccc1CNC1CCCCC1NCc1ccccc1O (stereo not drawn),66%
4,CCCc1ccc(S(=O)(=O)NC2CCN(c3ccnc(Nc4ccc(OC)cc4)n3)C2)cc1 (stereo not drawn),45%
5,COc1cc2nc(NCCc3ccccc3)nc(NCCCc3ccccc3)c2cc1OC,100%
6,CN1CCN(c2ccnc3ccc(NC(=O)Cc4ccc5ccccc5c4)cc23)CC1,89%
7,CCc1cn2c3c(cc(C(=O)N[C@@H](Cc4ccccc4)[C@H](O)CNC4CCOCC4)cc13)N(CC(F)(F)F)S(=O)(=O)CC2.O=CO,98%
8,Cl.O=C(N[C@@H](Cc1ccccc1)[C@H](O)CNC1CCCc2ccccc21)c1cc(C2CCCC2)cc(N2CCCC2=O)c1 (stereo partly drawn),99%
9,O=C(Nc1ccc(-c2cccc(-c3nc4cc(C(F)(F)F)ccc4[nH]3)c2)cc1)c1csnn1,25%
10,Cc1cc2nc(-c3ccc(/C=C/C(=O)NC4CCN(Cc5ccccc5)CC4)cc3)[nH]c2cc1C,89%
11,Cc1sc2nc(CSc3ccccc3)nc(N3CCN(CC(=O)N4CCCC4)CC3)c2c1C,69%
12,CCN(CCCN1CCCCC1)c1cc(C)nc(Nc2ccc(Oc3ccccc3)cc2)n1.O=C(O)C(F)(F)F,99%
13,CN(/N=C/c1ccc(Cl)cc1)c1nc(NCCc2ccc(O)cc2)nc(N2CCNCC2)n1,97%
14,CCNc1cc(C)nc(Nc2ccc(NC(=O)C3CCCC3)cc2)n1,69%
15,CN1CCN(CC(=O)Nc2cccc(-c3cccc(-c4nc5cc(C(F)(F)F)ccc5[nH]4)c3)c2)CC1,98%
16,CCC(C)c1ccc(NC(=O)c2ccc(S(=O)(=O)Nc3ccc(OC)c(N4CCN(CC5CC5)CC4)c3)cc2)cc1.O=C(O)C(F)(F)F (stereo not drawn),17%
17,Cc1ccccc1C1CCN(C2CCC(NC(=O)/C=C/c3ccc(F)c(F)c3)CC2)CC1 (stereo not drawn),7%
18,Cc1cccc2nc(-c3ccc(-c4cccc(CNCc5cccc(N)c5)c4)s3)[nH]c12.O=C(O)C(F)(F)F,85%
19,Cc1cc(NC(=O)CCN2CCN(c3cccc(Cl)c3Cl)CC2)ccc1N1CCN(C(C)C)CC1.Cl,8%

# System: HepG2
# Assay: GSK_TCMDC: Percent inhibition of human HepG2 cell line. Test compounds present at 10uM.
# Assay type: functional
row,Compound,Inhibition
1,O=C(Nc1ccccc1)Nc1cccc(-c2ccc(-c3nc4cc(C(F)(F)F)ccc4[nH]3)cc2)c1,48%
2,CC(C)(C)c1cc(C(=O)N2CCN(c3nccnc3C#N)CC2)n(Cc2ccccc2)n1,0%
3,Br.C=CCc1cccc(C)c1OCCCON1C(=N)N=C(N)NC1(C)C,65%
4,COc1cc(Nc2nccc(-c3c(-c4cccc(NC(=O)c5c(F)cccc5F)c4)nn4ncccc34)n2)cc(OC)c1OC,96%
5,O=C(O)c1ccc(OCOCOc2ccc(C(=O)O)c(O)c2)cc1O,0%
6,CC(C)(C)C1CCC(CC2=C(C(=O)O)c3ccccc3C2=O)CC1 (stereo not drawn),0%
7,Cc1nc(-c2cccc(C(=O)NC3CCC(CCN4CCc5ccc(-c6cccnc6)cc5CC4)CC3)c2)no1.Cl (stereo not drawn),17%
8,COc1c(C2CCN(CCCCNC(=O)c3cc(-c4ccc(Cl)cc4)sc3C)CC2)ccc2c1CCCC2,61%
9,Cc1cccc2nc(-c3ccc(-c4ccc(NC(=O)NCc5cccc(F)c5)cc4)s3)[nH]c12,70%
10,NCc1ccc(CNCc2ccc(-c3ccc(-c4nc5cc(F)ccc5[nH]4)cc3)cc2)cc1.O=C(O)C(F)(F)F,12%
11,CC1(C)N=C(N)N=C(N)N1c1ccc([N+](=O)[O-])cc1.Cl,3%
12,O=c1cnc2ccc(F)cc2n1CCN1CCC(NCc2cc(-c3ccccc3)cs2)CC1,0%
13,CC(C)C[C@H](Nc1ccc(C#N)c2ccccc12)C(=O)NC(C)(C)C12CC3CC(CC(C3)C1)C2.O=C(O)C(F)(F)F,19%
14,O=C(NCC1CCC(C(=O)NC2CCCc3ccccc32)CC1)c1ccc(O)c(-c2cccc([N+](=O)[O-])c2)c1 (stereo not drawn),2%
15,Cc1cc(N[C@@H](Cc2ccccc2)C(=O)NCc2cccc(F)c2)nc(NCCc2cccnc2)n1.O=C(O)C(F)(F)F,18%
16,O=C(Cc1ccc[n+]([O-])c1)Nc1cccc(-c2cccc(-c3nc4cc(C(F)(F)F)ccc4[nH]3)c2)c1,41%
17,CS(=O)(=O)CCNCc1cccc(-c2cc3c(Nc4ccc(OCc5ccccc5)cc4)ncnc3cn2)c1.Cl,3%
18,O=C(O)C(F)(F)F.O=[N+]([O-])c1cnc(Nc2ccccc2O)nc1Nc1ccccc1O,24%
19,COc1cc2nc(N3CCC(c4ccccc4)CC3)nc(NCc3ccc(=O)[nH]c3)c2cc1OC,12%
20,CCCCCCc1cc(OC)c(OC)cc1C(C)Nc1ccnc2cc(Cl)ccc12 (stereo not drawn),6%

row,Compound,Inhibition
1,O=C(Nc1ccc(-c2nc3ccccc3[nH]2)cc1)c1ccc([N+](=O)[O-])s1,83%
2,CCC(NC(=O)c1ccccc1NC(=O)c1ccc(C)cc1)C(=O)OC (stereo not drawn),0%
3,Oc1ccccc1CNC1CCCCC1NCc1ccccc1O (stereo not drawn),53%
4,CCCc1ccc(S(=O)(=O)NC2CCN(c3ccnc(Nc4ccc(OC)cc4)n3)C2)cc1 (stereo not drawn),42%
5,COc1cc2nc(NCCc3ccccc3)nc(NCCCc3ccccc3)c2cc1OC,21%
6,CN1CCN(c2ccnc3ccc(NC(=O)Cc4ccc5ccccc5c4)cc23)CC1,6%
7,CCc1cn2c3c(cc(C(=O)N[C@@H](Cc4ccccc4)[C@H](O)CNC4CCOCC4)cc13)N(CC(F)(F)F)S(=O)(=O)CC2.O=CO,4%
8,Cl.O=C(N[C@@H](Cc1ccccc1)[C@H](O)CNC1CCCc2ccccc21)c1cc(C2CCCC2)cc(N2CCCC2=O)c1 (stereo partly drawn),31%
9,O=C(Nc1ccc(-c2cccc(-c3nc4cc(C(F)(F)F)ccc4[nH]3)c2)cc1)c1csnn1,42%
10,Cc1cc2nc(-c3ccc(/C=C/C(=O)NC4CCN(Cc5ccccc5)CC4)cc3)[nH]c2cc1C,18%
11,Cc1sc2nc(CSc3ccccc3)nc(N3CCN(CC(=O)N4CCCC4)CC3)c2c1C,19%
12,CCN(CCCN1CCCCC1)c1cc(C)nc(Nc2ccc(Oc3ccccc3)cc2)n1.O=C(O)C(F)(F)F,50%
13,CN(/N=C/c1ccc(Cl)cc1)c1nc(NCCc2ccc(O)cc2)nc(N2CCNCC2)n1,10%
14,CCNc1cc(C)nc(Nc2ccc(NC(=O)C3CCCC3)cc2)n1,13%
15,CN1CCN(CC(=O)Nc2cccc(-c3cccc(-c4nc5cc(C(F)(F)F)ccc5[nH]4)c3)c2)CC1,26%
16,CCC(C)c1ccc(NC(=O)c2ccc(S(=O)(=O)Nc3ccc(OC)c(N4CCN(CC5CC5)CC4)c3)cc2)cc1.O=C(O)C(F)(F)F (stereo not drawn),24%
17,Cc1ccccc1C1CCN(C2CCC(NC(=O)/C=C/c3ccc(F)c(F)c3)CC2)CC1 (stereo not drawn),34%
18,Cc1cccc2nc(-c3ccc(-c4cccc(CNCc5cccc(N)c5)c4)s3)[nH]c12.O=C(O)C(F)(F)F,15%
19,Cc1cc(NC(=O)CCN2CCN(c3cccc(Cl)c3Cl)CC2)ccc1N1CCN(C(C)C)CC1.Cl,82%
